Assay results published in PubChem BioAssay (NCI).
Compounds without any hit were thinned out: in the full panel of roughly 79,000, 15% have a hit. The source made the active and inactive calls. Rule as the data show it: active = growth inhibition above about 70%; inactive = the rest.

How the values were obtained:
[1] = NCI Yeast Anticancer Drug Screen. Data for the rad52 strain (AID 147);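 also: 0% = growth of vehicle-treated control cultures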; details: S. cerevisiae rad52 mutant growth inhibition, active compounds read high
Outline: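 Here a repair-compromised yeast strain receives each compound; its growth is then quantified and normalised to vehicle-only controls.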

[2] = NCI Yeast Anticancer Drug Screen. Data for the wt1 strain (AID 149);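 also: 0% = growth of vehicle-treated wt1 cultures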; details: S. cerevisiae wt1 strain (SPY 50644) growth inhibition, active compounds read high
Outline: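 wt1 yeast, compound-treated; % growth inhibition vs vehicle control.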

[3] = NCI Yeast Anticancer Drug Screen. Data for the rad50EPP+ strain (AID 151);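 also: 0% = growth of vehicle-treated control cultures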; details: S. cerevisiae rad50 mutant strain, active compounds read high
Outline: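 Read-out is yeast growth inhibition relative to vehicle; cells used were the rad50EPP+ strain.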

[4] = NCI Yeast Anticancer Drug Screen. Data for the mgt1 strain (AID 153); details: S. cerevisiae mgt1 mutant growth inhibition, active compounds read high
Outline: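 Measured: inhibition of mgt1 yeast growth by compound, normalized to vehicle-treated cultures.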

[5] = NCI Yeast Anticancer Drug Screen. Data for the rad50 strain (AID 155);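 also: 0% = growth of vehicle-only cultures of the same strain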; details: S. cerevisiae rad50 strain growth inhibition, active compounds read high
Outline: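 Genetically altered yeast (DNA repair pathway); compound treatment; growth inhibition vs vehicle ctrl.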

[6] = NCI Yeast Anticancer Drug Screen. Data for the mec2-1 strain (AID 157); details: S. cerevisiae mec2-1 strain, active compounds read high
Outline: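 Using mec2-1 yeast: add compound, measure growth, express inhibition versus vehicle-treated cultures.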

[7] = NCI Yeast Anticancer Drug Screen. Data for the rad14 strain (AID 159);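 also: 0% = growth of vehicle-treated control cultures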; details: S. cerevisiae rad14 strain growth inhibition, active compounds read high
Outline: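 Test compounds were applied to a repair-deficient yeast strain. Its growth was then compared with that of cultures given vehicle alone, and inhibition was expressed relative to those controls.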

[8] = NCI Yeast Anticancer Drug Screen. Data for the sgs1 mgt1 strain (AID 161);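 also: 0% = growth of cultures given vehicle only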; details: S. cerevisiae sgs1 mgt1 strain, active compounds read high
Outline: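 Yeast cells carrying a defined DNA-repair defect were exposed to test compounds. Growth inhibition was measured relative to vehicle-treated controls.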

[9] = NCI Yeast Anticancer Drug Screen. Data for the cln2 rad14 strain (AID 165);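 also: 0% = growth equal to vehicle treated cultures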; details: S. cerevisiae cln2 rad14 strain, active compounds read high
Outline: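 Yeast strain cln2 rad14, bearing defects in cell cycle control and DNA repair, serves as the test system; values reflect growth inhibition compared with vehicle.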

[10] = NCI Yeast Anticancer Drug Screen. Data for the bub3 strain (AID 167); details: S. cerevisiae bub3 mutant strain, active compounds read high
Outline: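 Yeast carrying a defined mutation is treated with each compound, and growth is compared with that of vehicle-exposed cells to give inhibition.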

[11] = NCI Yeast Anticancer Drug Screen. Data for the mlh1 strain (AID 171);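 also: 0% = growth of vehicle-treated control cultures of the same strain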; details: S. cerevisiae mlh1 strain growth inhibition, active compounds read high
Outline: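 A yeast strain with a defined genetic lesion serves as the test organism. Cultures receive compound or vehicle, and growth is measured.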

[12] = NCI Yeast Anticancer Drug Screen. Data for the mlh1 rad18 strain (AID 175); details: S. cerevisiae mlh1 rad18 strain growth inhibition, active compounds read high
Outline: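 Steps: expose repair-defective yeast to compound; measure growth; express inhibition against vehicle-treated controls.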

[13] = NCI Yeast Anticancer Drug Screen. Data for the rad18 strain (AID 177); details: S. cerevisiae rad18 mutant growth inhibition, active compounds read high
Outline: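 Measured value is growth inhibition of a yeast strain bearing a DNA repair alteration, referenced to vehicle-treated cells.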

[14] = NCI Yeast Anticancer Drug Screen. Data for the sgs1 strain (AID 173);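 also: 0% = growth of vehicle-only control cultures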; details: S. cerevisiae sgs1 mutant, active compounds read high
Outline: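 A genetically defined yeast mutant is incubated with the test compound, and its growth is compared to that of the same strain given vehicle.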

[15] = NCI Yeast Anticancer Drug Screen. Data for the CLN2oe strain (AID 163);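 also: 0% = growth of vehicle-only control cultures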; details: S. cerevisiae CLN2oe strain, active compounds read high
Outline: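 Whole-cell yeast growth assay. A strain engineered for altered cell-cycle control received compound, and inhibition relative to vehicle-treated cultures was recorded.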

[16] = at 5.0 µM (retest, dose inferred, filed as 0.5)
[17] = at 50.0 µM (retest, dose inferred, filed as 5.0)

Measured: growth inhibition

CN(CCc1ccccn1)c1ccc2c(c1)Cc1ccccc1-2
active: [3]; at 11.0 µM 91% | [3]; at 33.0 µM 89% | [3]; at 100.0 µM 88% | [5]; at 50.0 µM 90.2% | [8]; [17] 82% | [8]; at 50.0 µM 83.3% | [12]; [17] 72% | [12]; at 50.0 µM 77.4% | [13]; at 3.7 µM 89% | [13]; at 11.0 µM 95% | [13]; at 33.0 µM 94% | [13]; at 100.0 µM 94%
inactive: [1]; at 1.2 µM 1% | [1]; at 3.7 µM 11% | [1]; at 11.0 µM 54% | [1]; at 33.0 µM 45% | [1]; at 100.0 µM 53% | [2]; at 1.2 µM 1% | [2]; at 3.7 µM 7% | [2]; at 11.0 µM 6% | [2]; at 33.0 µM 5% | [2]; at 100.0 µM 2% | [3]; at 1.2 µM 29% | [3]; at 3.7 µM 68% | [4]; at 1.2 µM -3% | [4]; at 3.7 µM -4% | [4]; at 11.0 µM 1% | [4]; at 33.0 µM 3% | [4]; at 100.0 µM 19% | [5]; at 1.2 µM 4% | [5]; at 3.7 µM 26% | [5]; [16] 20% | [5]; at 11.0 µM 69% | [5]; at 33.0 µM 68% | [5]; [17] 57% | [5]; at 100.0 µM 67% | [6]; at 1.2 µM -1% | [6]; at 3.7 µM 8% | [6]; [16] 5% | [6]; at 11.0 µM 26% | [6]; at 33.0 µM 20% | [6]; [17] 1% | [6]; at 50.0 µM 4.05% | [6]; at 100.0 µM 20% | [7]; at 1.2 µM 1% | [7]; at 3.7 µM 10% | [7]; at 11.0 µM 38% | [7]; at 33.0 µM 37% | [7]; at 100.0 µM 56% | [8]; [16] 9% | [9]; [16] 0% | [9]; [17] 10% | [9]; at 50.0 µM -2.25% | [10]; at 1.2 µM 0% | [10]; at 3.7 µM -4% | [10]; [16] -12% | [10]; at 11.0 µM 13% | [10]; at 33.0 µM 21% | [10]; [17] 30% | [10]; at 50.0 µM 18.4% | [10]; at 100.0 µM 20% | [11]; at 1.2 µM 0% | [11]; at 3.7 µM 3% | [11]; at 11.0 µM 17% | [11]; at 33.0 µM 15% | [11]; at 100.0 µM 31% | [12]; [16] 20% | [13]; at 1.2 µM 46%

O=[N+]([O-])c1ccc([N+]2=NC(c3ccccc3)=NN(c3ccccc3)C2)cc1
active: [4]; at 100.0 µM 95% | [7]; at 100.0 µM 93% | [8]; at 50.0 µM 74.5% | [10]; [17] 91% | [10]; at 50.0 µM 78% | [10]; at 100.0 µM 87% | [11]; at 100.0 µM 93% | [14]; at 100.0 µM 91% | [12]; at 50.0 µM 80.5% | [13]; at 100.0 µM 70%
inactive: [1]; at 1.2 µM 8% | [1]; at 3.7 µM 11% | [1]; at 11.0 µM 10% | [1]; at 33.0 µM 14% | [1]; at 100.0 µM 56% | [2]; at 1.2 µM 3% | [2]; at 3.7 µM 5% | [2]; at 11.0 µM 4% | [2]; at 33.0 µM 3% | [2]; at 100.0 µM 51% | [3]; at 1.2 µM 6% | [3]; at 3.7 µM 12% | [3]; at 11.0 µM 21% | [3]; at 33.0 µM 22% | [3]; at 100.0 µM 20% | [4]; at 1.2 µM 6% | [4]; at 3.7 µM 5% | [4]; at 11.0 µM 7% | [4]; at 33.0 µM 21% | [5]; at 1.2 µM 5% | [5]; at 3.7 µM -6% | [5]; [16] 1% | [5]; at 11.0 µM -9% | [5]; at 33.0 µM 15% | [5]; [17] 30% | [5]; at 50.0 µM 67.3% | [5]; at 100.0 µM 63% | [6]; at 1.2 µM -2% | [6]; at 3.7 µM -2% | [6]; [16] -9% | [6]; at 11.0 µM 0% | [6]; at 33.0 µM 9% | [6]; [17] 6% | [6]; at 50.0 µM 18.4% | [6]; at 100.0 µM 42% | [7]; at 1.2 µM 4% | [7]; at 3.7 µM 8% | [7]; at 11.0 µM 20% | [7]; at 33.0 µM 44% | [8]; [16] -1% | [8]; [17] 17% | [9]; [16] 9% | [9]; [17] 20% | [9]; at 50.0 µM 21.4% | [10]; at 1.2 µM -2% | [10]; at 3.7 µM 0% | [10]; [16] 10% | [10]; at 11.0 µM 12% | [10]; at 33.0 µM 30% | [11]; at 1.2 µM 1% | [11]; at 3.7 µM 4% | [11]; at 11.0 µM 6% | [11]; at 33.0 µM 19% | [14]; at 1.2 µM 0% | [14]; at 3.7 µM 1% | [14]; at 11.0 µM 2% | [14]; at 33.0 µM 28% | [12]; [16] -2% | [12]; [17] 48% | [13]; at 1.2 µM 3% | [13]; at 3.7 µM 4% | [13]; at 11.0 µM 2% | [13]; at 33.0 µM 11%

CC(C)/C(Cl)=N\OC(=O)Nc1ccc(F)cc1
active: [1]; at 100.0 µM 78% | [3]; at 100.0 µM 98% | [4]; at 33.0 µM 78% | [4]; at 100.0 µM 99% | [5]; at 100.0 µM 81% | [6]; at 100.0 µM 95% | [8]; [17] 86% | [8]; at 50.0 µM 88.7% | [10]; [17] 83% | [10]; at 50.0 µM 73.8% | [10]; at 100.0 µM 99%
inactive: [1]; at 1.2 µM 3% | [1]; at 3.7 µM 6% | [1]; at 11.0 µM 11% | [1]; at 33.0 µM 20% | [2]; at 1.2 µM 2% | [2]; at 3.7 µM -1% | [2]; at 11.0 µM -3% | [2]; at 33.0 µM -5% | [2]; at 100.0 µM -3% | [3]; at 1.2 µM 1% | [3]; at 3.7 µM 11% | [3]; at 11.0 µM 24% | [3]; at 33.0 µM 57% | [4]; at 1.2 µM 3% | [4]; at 3.7 µM 0% | [4]; at 11.0 µM 6% | [5]; at 1.2 µM 5% | [5]; at 3.7 µM 10% | [5]; [16] 24% | [5]; at 11.0 µM 12% | [5]; at 33.0 µM 23% | [5]; [17] 48% | [5]; at 50.0 µM 10.7% | [6]; at 1.2 µM 6% | [6]; at 3.7 µM 10% | [6]; [16] 35% | [6]; at 11.0 µM 13% | [6]; at 33.0 µM 23% | [6]; [17] 63% | [6]; at 50.0 µM 34% | [7]; at 1.2 µM 4% | [7]; at 3.7 µM 8% | [7]; at 11.0 µM 11% | [7]; at 33.0 µM 13% | [7]; at 100.0 µM 69% | [8]; [16] 26% | [15]; at 1.2 µM 12% | [15]; at 3.7 µM 16% | [15]; at 11.0 µM 15% | [15]; at 33.0 µM 14% | [15]; at 100.0 µM 15% | [9]; [16] 27% | [9]; [17] 29% | [9]; at 50.0 µM 38.8% | [10]; at 1.2 µM 13% | [10]; at 3.7 µM 22% | [10]; [16] 52% | [10]; at 11.0 µM 32% | [10]; at 33.0 µM 45%
